According to PubChem BioAssay (EPA / NIEHS):
Active and inactive are the calls of the source. How the source made its calls: active means hit-call score of the fitted dose curve at least 0.9, where 1 is the maximum; inactive means score below 0.9.

read-out: Fatty acid synthase (Homo sapiens) (UniProt P49327); assay: LTEA_HepaRG_FASN: Life Technologies and Expression Analysis (LTEA) Assay for Fatty Acid Synthase (FASN) using HepaRG (AID 2283448); details: mRNA level, 48 h; actives raise or lower the signal
Method: LTEA_HepaRG is a cell based, multiplexed-readout assay that uses HepaRG, a human liver cell line, with measurements taken at 48 hours after chemical dosing on a 96-well plate.LTEA_HepaRG_FASN is one of 102 assay component(s) measured in the LTEA HepaRG cell culture assay. It is a marker of Steatosis.Data from the assay component LTEA_HepaRG_FASN was analyzed into 1 endpoint. This assay endpoint, LTEA_HepaRG_FASN, was analyzed with bidirectional fitting relative to DMSO as the negative control and baseline of activity. Using a type of inducible reporter, measures of mRNA induction for gain or loss-of-signal activity can be used to understand regulation of transcription factor activity. To generalize the intended target to other relatable targets, this assay endpoint is annotated to the lyase intended target family, where the subfamily is fatty acid synthase.
A total of 1060 chemcials from the ToxCast library were tested in eight-point concentration-response experiments. Cell culture and cytotoxicity assays were conducted at Thermo Fisher Scientific's Custom Services facility (Madison, WI). A single lot of human HepaRG cells (Thermo Fisher Scientific, Frederick, MD) was used for the cell culture experiments. 96-well format collagen type I coated plates of human HepaRG cells were prepared using established methods. Briefly, cryopreserved HepaRG cells were thawed, plated at a density of approximately 100,000 cells/well in HepaRG Thaw, Plate, and General Purpose media (HPRG770, Thermo Fisher Scientific), and incubated for 48 hours. 0.5% DMSO was selected as vehicle control to balance the requisite need of DMSO in HepaRG cultures to maintain differentiation (for example, baseline metabolism, proportions of hepatocytes vs. cholangiocytes), while enabling further hepatic receptor pathway activation (for example, PXR and CAR) in response to chemical exposure. 48 hours after plating, the culture medium was replaced with HepaRG Serum-Free Incudtion Media. Cells were exposed to each test chemical in duplicate and maintained in CO2 incubators for another 48 hours. Chemical plates were thawed to room temperature and 200x concentrations of treatment groups were prepared. 8-point conentration-reponse curves were made with the highest exposure at 100 uM, followed by half-log dilutions, all in 0.5% DMSO. Each test plate contained variouse controls, induction positive controls (1mM phenobarbital), cytotoxicity positive controls ([…] aflatoxin B1), vehicle controls (0.5% DMSO), and total lysis controls (0.5% DMSO). Cell morphology images were taken using an Essen IncuCyte FLR automated microscope, with six 96-well plates imaged in about 24 minutes. Images were captured and exported and JPEG files. Spent culture media was transfered to black-well plates for the LDH assay, and remaining media was sorted at -80 C for later use. Cells were treated with RLT buffer and frozen until shipped for gene expression analysis. Total RNA was isolated from the cell suspension in 75 uL of Buffer RLT (Qiagen, Germantown, MD 20874) by Quintiles/Expression Analysis (Durham, NC) using a custom isolation procedure. Total RNA from each plate well was transferred to a preamplification plate. Fluidigm's 96.96 Dynamic ArrayTM (Fluidigm, Amsterdam, the Netherlands) technology was used for gene expression analyses by quantitative reverse transcription polymerase chain reaction (qRT-PCR, performed by Quintiles/Expression Analysis, Durham, NC)89. Standard TaqManTM Assays (Applied Biosystems/ThermoFisher Scientific, Foster City, CA) were used to assess the expression of 93 genes selected based on their selectivity and sensitivity to important hepatic receptors known to be modulated by environmental chemicals; importance in human hepatocyte functionality; and hepatotoxicity. […]

Fatty acid synthase (Homo sapiens), sequence (P49327 whole entry, looked up): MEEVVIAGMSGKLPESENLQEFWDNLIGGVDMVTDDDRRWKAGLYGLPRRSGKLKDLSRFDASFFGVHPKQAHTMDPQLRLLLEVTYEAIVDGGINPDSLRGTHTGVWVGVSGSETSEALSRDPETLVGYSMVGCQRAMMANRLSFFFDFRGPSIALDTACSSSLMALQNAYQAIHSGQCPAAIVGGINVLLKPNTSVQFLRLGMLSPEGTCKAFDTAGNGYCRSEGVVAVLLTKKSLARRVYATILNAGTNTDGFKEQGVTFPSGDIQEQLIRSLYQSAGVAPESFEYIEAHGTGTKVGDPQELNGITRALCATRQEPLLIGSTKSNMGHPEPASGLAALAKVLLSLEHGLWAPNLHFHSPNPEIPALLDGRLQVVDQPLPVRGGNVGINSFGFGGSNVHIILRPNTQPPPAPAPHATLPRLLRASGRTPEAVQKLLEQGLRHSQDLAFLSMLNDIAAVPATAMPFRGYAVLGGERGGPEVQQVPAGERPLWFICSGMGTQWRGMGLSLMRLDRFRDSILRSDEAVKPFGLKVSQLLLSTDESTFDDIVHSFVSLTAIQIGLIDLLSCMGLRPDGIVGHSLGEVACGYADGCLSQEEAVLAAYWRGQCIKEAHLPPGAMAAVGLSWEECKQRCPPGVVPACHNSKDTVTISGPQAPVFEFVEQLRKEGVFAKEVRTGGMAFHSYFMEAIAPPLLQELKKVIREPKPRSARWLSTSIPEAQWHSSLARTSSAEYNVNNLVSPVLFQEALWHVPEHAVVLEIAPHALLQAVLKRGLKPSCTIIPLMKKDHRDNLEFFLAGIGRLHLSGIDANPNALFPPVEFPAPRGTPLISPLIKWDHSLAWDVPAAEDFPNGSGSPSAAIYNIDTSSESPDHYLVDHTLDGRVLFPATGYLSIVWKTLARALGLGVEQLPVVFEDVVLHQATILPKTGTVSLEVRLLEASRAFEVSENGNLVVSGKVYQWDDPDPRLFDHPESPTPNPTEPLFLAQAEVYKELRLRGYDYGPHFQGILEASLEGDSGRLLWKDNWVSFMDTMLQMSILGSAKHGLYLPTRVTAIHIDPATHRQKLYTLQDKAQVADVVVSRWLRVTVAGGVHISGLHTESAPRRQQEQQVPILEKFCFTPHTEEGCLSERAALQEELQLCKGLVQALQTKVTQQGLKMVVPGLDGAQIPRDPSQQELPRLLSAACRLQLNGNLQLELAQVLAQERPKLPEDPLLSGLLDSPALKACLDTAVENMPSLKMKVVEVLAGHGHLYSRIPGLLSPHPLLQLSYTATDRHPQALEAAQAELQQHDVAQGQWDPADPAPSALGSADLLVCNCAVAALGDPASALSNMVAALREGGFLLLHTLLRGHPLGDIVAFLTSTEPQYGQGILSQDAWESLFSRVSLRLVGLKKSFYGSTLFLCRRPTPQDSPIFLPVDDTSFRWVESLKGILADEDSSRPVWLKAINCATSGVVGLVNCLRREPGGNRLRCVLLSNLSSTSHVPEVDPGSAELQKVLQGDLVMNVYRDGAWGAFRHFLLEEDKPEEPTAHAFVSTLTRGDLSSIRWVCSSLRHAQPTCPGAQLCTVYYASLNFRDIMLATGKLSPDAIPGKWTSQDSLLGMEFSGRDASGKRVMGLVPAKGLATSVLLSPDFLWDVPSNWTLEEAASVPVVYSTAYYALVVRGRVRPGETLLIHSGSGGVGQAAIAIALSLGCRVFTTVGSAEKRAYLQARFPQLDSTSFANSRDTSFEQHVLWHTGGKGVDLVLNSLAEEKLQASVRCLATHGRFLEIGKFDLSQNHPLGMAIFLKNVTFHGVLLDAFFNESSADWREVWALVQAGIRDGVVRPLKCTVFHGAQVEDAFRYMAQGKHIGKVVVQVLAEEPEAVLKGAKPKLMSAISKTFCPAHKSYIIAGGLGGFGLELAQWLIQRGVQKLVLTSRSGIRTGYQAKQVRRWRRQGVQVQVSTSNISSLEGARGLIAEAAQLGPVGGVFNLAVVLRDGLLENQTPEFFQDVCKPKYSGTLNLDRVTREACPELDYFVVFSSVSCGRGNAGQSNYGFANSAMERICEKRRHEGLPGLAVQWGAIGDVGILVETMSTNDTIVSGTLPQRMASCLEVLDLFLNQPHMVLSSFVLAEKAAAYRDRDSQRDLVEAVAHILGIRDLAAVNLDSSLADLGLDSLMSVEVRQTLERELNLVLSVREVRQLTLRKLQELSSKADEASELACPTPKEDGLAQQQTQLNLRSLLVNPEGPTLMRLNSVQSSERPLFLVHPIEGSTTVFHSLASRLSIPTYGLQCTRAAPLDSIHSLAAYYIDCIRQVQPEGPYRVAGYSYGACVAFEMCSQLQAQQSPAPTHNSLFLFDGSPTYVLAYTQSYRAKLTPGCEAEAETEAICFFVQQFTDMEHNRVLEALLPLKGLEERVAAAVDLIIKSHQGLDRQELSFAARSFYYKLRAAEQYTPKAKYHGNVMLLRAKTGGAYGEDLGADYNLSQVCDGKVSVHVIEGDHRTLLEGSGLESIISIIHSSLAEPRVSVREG

Compound	outcome	AC50
CCCCCCCCC(=O)O	inactive	–
CC(C)CCCCCCOC(=O)CCCCC(=O)OCCCCCCC(C)C	inactive	–
CC(=O)CC(C)(C)O	inactive	–
c1ccc2c(c1)ccc1ccccc12	inactive	–
NC(=O)N1C(=O)C(C(=O)c2cc(Cl)cs2)c2cc(F)c(Cl)cc21 (stereo not given)	inactive	–
CCCCCCCC(=O)O	inactive	–
C[C@@H]1C[C@H]2[C@@H]3CCC4=CC(=O)C=C[C@]4(C)[C@@]3(F)[C@@H](O)C[C@]2(C)[C@@]1(O)C(=O)COP(=O)(O)O	inactive	–
CC#C[C@]1(O)CC[C@H]2[C@@H]3CCC4=CC(=O)CCC4=C3[C@@H](c3ccc(N(C)C)cc3)C[C@@]21C	–	4.54 µM (active)
CCc1ccc(CCOc2ccc(CC3SC(=O)NC3=O)cc2)nc1 (stereo not given)	inactive	–
C#C[C@]1(O)CC[C@H]2[C@@H]3CCC4=CC(=O)CC[C@@H]4[C@H]3CC[C@@]21C	–	50 µM (active)
CCCCC(CC)COC(=O)CCCCC(=O)OCC(CC)CCCC (stereo not given)	inactive	–
OCCC(F)(F)C(F)(F)C(F)(F)C(F)(F)C(F)(F)C(F)(F)C(F)(F)C(F)(F)F	inactive	–
CCCCCCCCCCCCCCCS(=O)(=O)Oc1ccccc1	inactive	–
COc1ccc([N+](=O)[O-])cc1N	inactive	–
CCCCCCC(=O)O	inactive	–
COCC(C)OCC(C)O (stereo not given)	inactive	–
O=C(O)c1ccccc1C(c1ccc(O)cc1)c1ccc(O)cc1	inactive	–
CCc1nn(C2CCCCC2)c2cc(C3(C#N)CCC(C(=O)O)CC3)ccc12 (stereo not given)	–	85.1 µM (active)
CN1CCC[C@H]1c1cccnc1	inactive	–
c1ccc2c(c1)Cc1ccccc1-2	inactive	–

Compound	outcome	AC50
CC(C)(C)c1cccc(C(C)(C)C)c1O	inactive	–
Oc1cc2ccccc2c2ccccc12	inactive	–
CC[C@H](c1ccc(O)cc1)[C@@H](CC)c1ccc(O)cc1	–	76.2 µM (active)
CC(C)(C)c1ccc(O)c(C(C)(C)C)c1	inactive	–
Cc1cc(CCN2CCN(c3nsc4ccccc34)CC2)cc2c1NC(=O)CC2(C)C	–	50 µM (active)
O=[N+]([O-])c1ccc(O)cc1	inactive	–
OCCC(F)(F)C(F)(F)C(F)(F)C(F)(F)C(F)(F)C(F)(F)F	inactive	–
CCCCCCCCCCCCN1CCCC1=O	inactive	–
N#C[C@@H]1CC(F)(F)CN1C(=O)CNC1CC2CCC(C1)N2c1ncccn1 (stereo not given in full)	inactive	–
Oc1cccc(O)c1	inactive	–
CC(C)(C)CC(C)(C)c1ccc(O)c(-n2nc3ccccc3n2)c1	–	50 µM (active)
CCCCOCCO	inactive	–
CN1CCN(c2ccccc2/C=C2\SCCN(c3ccc(Cl)c(Cl)c3)C2=O)CC1	inactive	–
c1ccc2cc3c(ccc4ccccc43)cc2c1	–	4.82 µM (active)
O=C(OCCOCCOC(=O)c1ccccc1)c1ccccc1	inactive	–
CC(=O)NC1(c2cccc(F)c2)CCN(CC[C@@]2(c3ccc(Cl)c(Cl)c3)CN(c3ccccc3)C(=O)CO2)CC1	inactive	–
CCC(C)(C)C1CCC(O)CC1 (stereo not given)	inactive	–
ClC1=C(Cl)C(Cl)(Cl)C(Cl)=C1Cl	inactive	–
CC(C)(C)c1cc(C(C)(C)C)c(O)c(C(C)(C)C)c1	–	50 µM (active)
CCCCC(CC)COC(=O)CCCCC(=O)OCc1ccccc1 (stereo not given)	inactive	–
